Compound activity (PubChem)
Hits are enriched below; roughly 11% of the tested compounds scored in any of these assays.
FLuc inh – Firefly luciferase inhibition profiling of diverse chemical library using quantitative high-throughput screening. AID 1347043, 2019. Potency, µM (titrated, usually from 115 µM), hits mostly inhibitors. purified P. pyralis luciferase, luminescence, biochemical. actives 2.5% (n = 76,000); active means well fitted curve in the direction sought with a large enough effect; inconclusive means small, poorly fitted or top-dose-only effect, or another doubt; inactive means no such curve, though single readings can be large; an effect the other way counts as inactive or inconclusive; further: on the % scale 0 is the no-effect control and ±100 the full control effect; nearly all actives have a fitted effect of over 65% in size
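FLuc 10nM, D-luciferin 10uM, ATP 10uM, Mg acetate 10mM, Tris acetate pH 7.5, Tween/BSA; cpd qHTS; enzyme added last; CCD luminescence.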
3T3 cytotox – Cytotoxic Profiling in NIH 3T3 Cell Line of Diverse Libraries Using Quantitative High-Throughput Screening | NIH 3T3 viability, CellTiter-Glo ATP luminescence, 48-72 h | actives 4.3% (n = 94,000) | Potency, µM (series often up to 96.7 µM), for the others: at the highest dose activity change, negative = cytotoxicity, actives largely listed as inhibitors; active means well fitted curve in the direction sought with a large enough effect; inconclusive means small, poorly fitted or top-dose-only effect, or another doubt; inactive means no such curve, though single readings can be large; an effect the other way counts as inactive or inconclusive; further: on the % scale 0 is the no-effect control and ±100 the full control effect; nearly all actives have a fitted effect of over 55% in size
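Mouse fibroblast NIH 3T3 cells, 400 per well, received compound via pintool and were incubated for 48 or 72 hr prior to CellTiter-Glo ATP luminescence measurement.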
HEK cytotox – Cytotoxic Profiling in HEK 293 Cell Line of Diverse Libraries Using Quantitative High-Throughput Screening; actives 6.6% (n = 94,000); HEK 293 viability, ATP luminescence (CellTiter-Glo), 48-72 h; Potency, µM (top dose mostly 115 µM), for inactives: at the highest dose activity change, negative = cytotoxicity, hits mostly inhibitors; active means well fitted curve in the direction sought with a large enough effect; inconclusive means small, poorly fitted or top-dose-only effect, or another doubt; inactive means no such curve, though single readings can be large; an effect the other way counts as inactive or inconclusive; further: on the % scale 0 is the no-effect control and ±100 the full control effect; nearly all actives have a fitted effect of over 60% in size
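HEK 293 cells seeded at 250 cells/well were exposed to compound for 48 or 72 hr at 37 degree Celsius. Viability taken as ATP content by CellTiter-Glo luminescence.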
hNpr1 antagonist – Natriuretic polypeptide receptor (hNpr1) antagonism - Primary qHTS; actives 1.6% (n = 76,000); Potency, µM (highest dose often 46.3 µM), without a hit: at the top dose activity change, negative = inhibition, most hits filed as inhibitors; HEK293 hNpr1 GloSensor cGMP, ANP-stimulated luminescence; AID 1347048, 2019; further: on the % scale 0 is the no-effect control and ±100 the full control effect; nearly all actives have a fitted effect of over 60% in size
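HEK293 cells stably expressing human Npr1 and cGMP GloSensor pGS-40F, loaded 2 h with 2% GloSensor reagent, given compound 30 min at room temperature. Luminescence read before and 20 min after 0.1 nM hNppA.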
Npr1 antag conf – Natriuretic polypeptide receptor (hNpr1) antagonism - Confirmation; shares compounds with hNpr1 antagonist; HEK293 hNpr1 cGMP GloSensor luminescence, ANP-stimulated; Potency, µM (highest dose often 57.6 µM), for inactives: at the highest dose activity change, negative = inhibition, actives largely listed as inhibitors; actives 76% (n = 1,400); further: nearly all actives have a fitted effect of over 70% in size
NPR2 antag – Natriuretic polypeptide receptor (hNpr2) antagonism - Subtype selectivity assay; actives 67% (n = 1,400); HEK293 hNpr2 GloSensor cGMP luminescence, CNP-stimulated; shares compounds with hNpr1 antagonist; Potency, µM (top dose mostly 57.6 µM), inactives show top-dose activity change, negative = inhibition, actives largely listed as inhibitors; further: nearly all actives have a fitted effect of over 70% in size
Target sequence (P20594 whole entry, looked up): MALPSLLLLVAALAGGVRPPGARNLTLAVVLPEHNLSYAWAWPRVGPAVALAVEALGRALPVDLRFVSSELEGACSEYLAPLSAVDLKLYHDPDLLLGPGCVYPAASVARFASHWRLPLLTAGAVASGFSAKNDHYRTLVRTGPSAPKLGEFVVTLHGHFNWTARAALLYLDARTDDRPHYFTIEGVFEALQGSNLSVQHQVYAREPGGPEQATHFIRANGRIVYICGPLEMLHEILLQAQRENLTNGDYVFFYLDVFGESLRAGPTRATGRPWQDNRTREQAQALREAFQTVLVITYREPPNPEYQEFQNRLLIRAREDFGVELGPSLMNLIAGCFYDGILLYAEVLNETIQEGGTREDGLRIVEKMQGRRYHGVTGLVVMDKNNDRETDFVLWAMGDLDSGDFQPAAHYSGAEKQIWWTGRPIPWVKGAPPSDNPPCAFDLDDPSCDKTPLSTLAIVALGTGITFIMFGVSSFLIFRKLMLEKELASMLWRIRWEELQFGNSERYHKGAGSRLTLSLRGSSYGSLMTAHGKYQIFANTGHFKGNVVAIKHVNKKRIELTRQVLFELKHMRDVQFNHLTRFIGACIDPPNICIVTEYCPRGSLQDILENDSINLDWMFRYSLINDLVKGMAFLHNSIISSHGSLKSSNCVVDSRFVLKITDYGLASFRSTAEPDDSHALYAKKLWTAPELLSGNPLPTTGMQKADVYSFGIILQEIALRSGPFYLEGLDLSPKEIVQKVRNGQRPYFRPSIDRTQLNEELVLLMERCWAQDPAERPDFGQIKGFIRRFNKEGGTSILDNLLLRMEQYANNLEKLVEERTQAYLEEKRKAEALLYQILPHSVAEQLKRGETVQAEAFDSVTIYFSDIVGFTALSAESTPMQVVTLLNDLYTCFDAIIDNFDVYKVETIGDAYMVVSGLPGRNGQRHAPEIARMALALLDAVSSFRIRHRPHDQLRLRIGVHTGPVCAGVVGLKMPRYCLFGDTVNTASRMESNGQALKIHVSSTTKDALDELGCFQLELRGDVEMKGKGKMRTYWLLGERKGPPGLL
FLuc counter – Natriuretic polypeptide receptor (hNpr1) antagonism - Confirmation firefly luciferase (FLuc) inhibition counterscreen. shares compounds with hNpr1 antagonist. purified FLuc enzyme, luminescence, Km substrate. Potency, µM (doses to about 57.6 µM), for inactives: top-dose activity change, negative = inhibition, usual class: inhibitors. actives 0.7% (n = 1,400); active means well fitted curve in the direction sought with a large enough effect; inconclusive means small, poorly fitted or top-dose-only effect, or another doubt; inactive means no such curve, though single readings can be large; an effect the other way counts as inactive or inconclusive; further: 0% is about no effect
GloSensor cGMP – Natriuretic polypeptide receptor (hNpr1) antagonism - Counterscreen GloSensor control cell line; shares compounds with hNpr1 antagonist; HEK293 GloSensor cGMP, SNP-stimulated, luminescence; Potency, µM (series often up to 57.6 µM), for the others: top-dose activity change, negative = inhibition, usual class: inhibitors; actives 69% (n = 1,400); further: on the % scale 0 is the no-effect control and ±100 the full control effect; nearly all actives have a fitted effect of over 70% in size
Numbers without * were called inactive; i = inactive; ? = inconclusive; / = not tested or not shown; [ ] = another dose, or the depositor's remark. Unless noted, the call rests on the fitted dose curve. Potency means the concentration at half of the fitted maximal effect.

SMILES	FLuc inh	3T3 cytotox	HEK cytotox	hNpr1 antagonist	Npr1 antag conf	NPR2 antag	FLuc counter	GloSensor cGMP
COc1ccc(-c2cc(N3CCCN(C(=O)c4ccc(C)c(F)c4)CC3)n[nH]2)cc1	i	-24%	?	-14%	/	/	/	/
CN1CCc2c([nH]c3ccccc23)C12CCN(C(=O)c1cccn1C)CC2	i	-26%	?	8%	/	/	/	/
CC(=O)N(C1CCOCC1)C1CCN(C(=O)c2ccc(C)cc2)CC1	/	-20%	0%	/	/	/	/	/
CCOc1ccccc1C(=O)NC1CCN(c2cc(C(F)(F)F)nc(C)n2)CC1	i	?	?	?	24µM*	?	2%	24µM*
O=C(N[C@H]1CO[C@H]2[C@@H]1OC[C@@H]2n1nnnc1Oc1ccc(-n2ccnc2)cc1)c1ccc(C(F)(F)F)cc1	i	-33%	35µM*	11µM*	17µM*	14µM*	2%	15µM*
CC(C)Cc1ccc(S(=O)(=O)N(C)CC2CCOCC2)cc1	i	-28%	?	10µM*	15µM*	14µM*	0%	11µM*
COc1ccc(CN2C(=O)CO[C@H]3CN(Cc4c[nH]c5ccccc45)C[C@H]32)cc1	i	?	?	?	/	/	/	/
CN1C[C@H](C(=O)NCc2ccncc2)C[C@H]1c1cccc(C(F)(F)F)c1	i	-27%[138 µM]	?	-14%[70.6 µM]	/	/	/	/
OC1CC(c2cc(N3CCN(c4nsc5ccccc45)CC3)ncn2)C1 (centres undefined)	i	18µM*	11µM*	1.6µM*	2.7µM*	3.1µM*	-13%	2.4µM*
COc1ccc(OC)c(NC(=O)c2cccc3c2CCN3C(=O)c2ccc(F)cc2)c1	i	-24%	?	-12%	/	/	/	/
CN(Cc1cnccn1)c1ccc(-c2nc(CCCc3ccccc3)no2)cn1	?	-29%	-22%	-20%	/	/	/	/
O=C(N[C@@H]1CN(C(=O)Cc2c[nH]c3ccccc23)C[C@H]1CO)c1ccccc1	/	-17%	-10%	/	/	/	/	/
COc1ccccc1CN(C)C(=O)CC1C(=O)NCCN1CC1CCCCC1 (centres undefined)	i	2%	?	2%	/	/	/	/
O=C1NCc2ccccc2CC12CCCN2Cc1c(F)cccc1Cl (centres undefined)	/	3%	5%	/	/	/	/	/
COc1ccc(-c2ccc3nnc(CNC(=O)c4cccc5[nH]ccc45)n3n2)cc1	i	?	?	8%	/	/	/	/
CCOc1ccccc1C1NC(=O)N(CC(=O)Nc2cccc(C(C)C)c2)C2=C1C(=O)OC2 (centres undefined)	i	?	?	?	?	?	-1%	?
O=C(CC1CCCCC1)N1CCC(Cc2nc(-c3ccc(F)cc3)no2)CC1	i	?	?	4µM*	4.8µM*	5.4µM*	-1%	4.8µM*
O=C(Nc1ccc(Cl)cc1Cl)c1cn2c(n1)CN(C(=O)c1ccccc1)CC2	/	?	?	/	22µM*	22µM*	-10%	19µM*
COc1ccc(C2(C(=O)N3CCC4(CC3)C(OC)CN4c3cccc(F)c3)CC2)cc1 (centres undefined)	i	?	45µM*	11µM*	?	14µM*	2%	-23%
COc1cccc(-c2noc(CC3CCN(C(=O)c4cccc(Cl)c4)CC3)n2)c1	i	?	?	8.9µM*	7.7µM*	11µM*	-12%	7.7µM*
CN1CCN(Cc2ccc(Nc3cnc4ccc(-c5ccccc5)nn34)cc2)CC1	i	?	25µM*	32µM*	31µM*	31µM*	-4%[86.2 µM]	22µM*
Cc1nn2c(c1-c1ccccc1OCc1ccccc1)N(C(=O)Cc1ccccn1)CCC2	i	?	?	?	20µM*	13µM*	1%[86.2 µM]	-20%[86.2 µM]
COc1ncccc1-c1cc2c(nc1-c1ccccc1)nc(C(=O)NCCN(C)C)n2C	i	?	?	-15%[70.6 µM]	/	/	/	/
O=C(c1ccc(F)cc1Cl)N1CCC(n2cc(-c3nc(C4CC4)no3)nn2)C1 (centres undefined)	i	?	?	16µM*	27µM*	?	-1%	?
O=C1CC2CCCC(C1)N2C(=O)c1ccc(C(F)(F)F)cc1	i	-27%[138 µM]	-19%[172 µM]	3%[70.6 µM]	/	/	/	/
SMILES	FLuc inh	3T3 cytotox	HEK cytotox	hNpr1 antagonist	Npr1 antag conf	NPR2 antag	FLuc counter	GloSensor cGMP
CCc1nc(NC(=O)C[C@H]2NC(=O)c3ccccc3NC2=O)sc1C	i	?	?	-17%	/	/	/	/
O=C(NC[C@H]1Cn2cc(-c3ccccc3)nc2CO1)c1ccc2c(c1)OCO2	?	?	?	-29%[70.6 µM]	/	/	/	/
CC(C)c1ccc(CN2CC[C@@H]3OCC(=O)N(C(C)C)[C@H]3CC2)cc1	i	?	?	8.9µM*	7.9µM*	11µM*	0%[86.2 µM]	6.3µM*
O=C(NCC1CC1)C1CCc2nnc(C3CC3)n21 (centres undefined)	/	i	-7%[172 µM]	/	/	/	/	/
Cc1ccc2nc(C3CCN(Cc4ccc(C#N)cc4)CC3)[nH]c(=O)c2c1	i	?	?	?	17µM*	?	2%	17µM*
Cc1nn(C)c2nc(N3CCC(C#N)(c4ccccc4)CC3)sc12	i	?	28µM*	16µM*	22µM*	24µM*	0%	22µM*
CCc1ncc2c(=O)n(Cc3ccc(OC)cc3)ccn12	i	-26%	?	10µM*	12µM*	12µM*	-3%	8.6µM*
